Data taken from PubChem BioAssay (EPA / NIEHS).
Inconclusive results are not listed. The source made the active and inactive calls. The calls were made as follows, unless noted: active = hit-call score of the fitted dose curve at least 0.9, where 1 is the maximum; inactive = score below 0.9.

Experiments:
[1] = molecular target: Paired box protein Pax-6 (Homo sapiens) (UniProt P26367); assay: ATG_Pax6_CIS: Attagene CIS-FACTORIAL HepG2 Assay for human Paired Box 6 (PAX6) (AID 2282956); settings: HepG2 CIS-FACTORIAL PAX6 reporter transcription, RNA readout; actives raise or lower the signal
Chain of Paired box protein Pax-6 (Homo sapiens) (P26367 whole entry, looked up): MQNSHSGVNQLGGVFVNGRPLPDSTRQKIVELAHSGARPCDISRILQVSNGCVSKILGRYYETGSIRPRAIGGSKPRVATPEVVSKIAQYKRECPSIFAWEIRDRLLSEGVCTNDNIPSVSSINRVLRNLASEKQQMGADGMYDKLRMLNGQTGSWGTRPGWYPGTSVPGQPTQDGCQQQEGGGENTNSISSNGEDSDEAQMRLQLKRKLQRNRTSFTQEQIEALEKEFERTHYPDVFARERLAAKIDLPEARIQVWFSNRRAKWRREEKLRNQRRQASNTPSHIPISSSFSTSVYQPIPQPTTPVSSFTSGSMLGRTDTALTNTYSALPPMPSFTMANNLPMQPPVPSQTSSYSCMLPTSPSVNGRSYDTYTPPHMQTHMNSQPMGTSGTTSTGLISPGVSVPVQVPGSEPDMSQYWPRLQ
In short: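 HepG2 cells transiently transfected with cis-promoter-driven multiplexed reporter units sensing endogenous transcription factor activity; 24 h chemical exposure. Reporter mRNA quantified by RT-PCR, 6-FAM labelling, HpaI digestion and capillary electrophoresis; bidirectional fit versus DMSO baseline.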

[2] = ATG_PXRE_CIS: Attagene CIS-FACTORIAL HepG2 Assay for human Pregnane X Receptor Element (PXRE) (AID 2282957); settings: HepG2 Attagene CIS-FACTORIAL PXRE reporter, mRNA; actives raise or lower the signal
In short: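 HepG2 cells transiently transfected with cis-regulated multiple reporter transcription units; endogenous factor activity measured as reporter mRNA 24 h after dosing. RT-PCR, fluorescent primer extension, HpaI digestion, capillary electrophoresis; bidirectional fit versus DMSO baseline.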

[3] = ATG_PPRE_CIS: Attagene CIS-FACTORIAL HepG2 Assay for human Peroxisome Proliferator-activated Response Element (PPRE) (AID 2282958); settings: HepG2 PPRE cis-element reporter, Attagene transcription factor profiling; actives raise or lower the signal
In short: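 Multiplexed reporter transcription units under cis-regulatory promoters were transfected into HepG2 cells to capture endogenous factor activity. A 24 h incubation preceded RNA isolation and fluorescent RT-PCR fragment analysis.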

[4] = ATG_RORE_CIS: Attagene CIS-FACTORIAL HepG2 Assay for human RAR-related Orphan Receptor Element (RORE) (AID 2282959); settings: HepG2 Attagene cis-factorial RORE reporter, mRNA; actives raise or lower the signal
In short: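 Fluorescence intensity of reporter-specific cDNA fragments, separated by capillary electrophoresis, gives the signal. Source: HepG2 liver cells transiently transfected with cis-element reporters and exposed 24 h; DMSO-normalized bidirectional fit.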

[5] = ATG_Sox_CIS: Attagene CIS-FACTORIAL HepG2 Assay for human SRY-box transcription factor (SOX) (AID 2282960); settings: HepG2 Attagene cis-factorial SOX reporter, mRNA; actives raise or lower the signal
In short: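 After 24 h of chemical treatment, transfected HepG2 reporter cells are lysed for total RNA. Transcript levels come from RT-PCR with labelled primer extension and capillary electrophoresis, analysed bidirectionally versus DMSO.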

[6] = molecular target: Transcription factor Sp1 (Homo sapiens) (UniProt P08047); assay: ATG_Sp1_CIS: Attagene CIS-FACTORIAL HepG2 Assay for human Specificity Protein 1 (Sp1) (AID 2282961); settings: HepG2 Sp1 cis-reporter transcription, actives raise or lower the signal
Chain of Transcription factor Sp1 (Homo sapiens) (P08047 whole entry, looked up): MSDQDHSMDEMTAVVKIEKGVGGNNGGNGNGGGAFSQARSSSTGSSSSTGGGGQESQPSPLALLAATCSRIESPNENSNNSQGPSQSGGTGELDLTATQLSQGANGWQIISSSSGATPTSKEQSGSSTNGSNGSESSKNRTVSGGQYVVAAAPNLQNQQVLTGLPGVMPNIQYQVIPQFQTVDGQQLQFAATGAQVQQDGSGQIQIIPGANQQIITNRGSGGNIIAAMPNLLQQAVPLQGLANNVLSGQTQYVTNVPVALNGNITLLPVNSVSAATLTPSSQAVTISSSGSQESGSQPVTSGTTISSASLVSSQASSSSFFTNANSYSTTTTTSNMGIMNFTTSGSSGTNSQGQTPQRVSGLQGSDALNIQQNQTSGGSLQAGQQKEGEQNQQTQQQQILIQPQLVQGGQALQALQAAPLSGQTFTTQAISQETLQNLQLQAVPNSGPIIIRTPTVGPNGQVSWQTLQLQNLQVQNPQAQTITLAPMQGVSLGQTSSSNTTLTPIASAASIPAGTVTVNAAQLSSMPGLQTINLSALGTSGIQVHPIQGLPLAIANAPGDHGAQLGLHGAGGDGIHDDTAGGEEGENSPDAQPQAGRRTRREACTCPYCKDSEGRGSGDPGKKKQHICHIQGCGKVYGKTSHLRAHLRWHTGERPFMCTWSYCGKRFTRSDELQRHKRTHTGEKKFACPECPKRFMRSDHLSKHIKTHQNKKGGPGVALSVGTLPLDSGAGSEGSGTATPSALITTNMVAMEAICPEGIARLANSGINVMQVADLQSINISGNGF
In short: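 Sp1-driven reporter mRNA, read as capillary electrophoresis fluorescence after RT-PCR, in transiently transfected HepG2 cells dosed for 24 h; signal change in either direction relative to DMSO.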

[7] = ATG_SREBP_CIS: Attagene CIS-FACTORIAL HepG2 Assay for human Sterol Regulatory Element Binding (SREBP) (AID 2282962); settings: HepG2 Attagene cis-factorial SREBP reporter, mRNA; actives raise or lower the signal
In short: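 HepG2 cells transiently transfected with multiplexed cis-promoter reporter units sensing endogenous transcription factors; reporter mRNA measured 24 h after dosing by RT-PCR, 6-FAM labeling, HpaI digestion and capillary electrophoresis. Bidirectional fit versus DMSO.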

[8] = molecular target: Signal transducer and activator of transcription 3 (Homo sapiens) (UniProt P40763); assay: ATG_STAT3_CIS: Attagene CIS-FACTORIAL HepG2 Assay for human Signal Transducer and Activator of Transcription 3 (STAT3) (AID 2282963); settings: HepG2, Attagene cis-factorial STAT3 reporter transcription; actives raise or lower the signal
Chain of Signal transducer and activator of transcription 3 (Homo sapiens) (P40763 whole entry, looked up): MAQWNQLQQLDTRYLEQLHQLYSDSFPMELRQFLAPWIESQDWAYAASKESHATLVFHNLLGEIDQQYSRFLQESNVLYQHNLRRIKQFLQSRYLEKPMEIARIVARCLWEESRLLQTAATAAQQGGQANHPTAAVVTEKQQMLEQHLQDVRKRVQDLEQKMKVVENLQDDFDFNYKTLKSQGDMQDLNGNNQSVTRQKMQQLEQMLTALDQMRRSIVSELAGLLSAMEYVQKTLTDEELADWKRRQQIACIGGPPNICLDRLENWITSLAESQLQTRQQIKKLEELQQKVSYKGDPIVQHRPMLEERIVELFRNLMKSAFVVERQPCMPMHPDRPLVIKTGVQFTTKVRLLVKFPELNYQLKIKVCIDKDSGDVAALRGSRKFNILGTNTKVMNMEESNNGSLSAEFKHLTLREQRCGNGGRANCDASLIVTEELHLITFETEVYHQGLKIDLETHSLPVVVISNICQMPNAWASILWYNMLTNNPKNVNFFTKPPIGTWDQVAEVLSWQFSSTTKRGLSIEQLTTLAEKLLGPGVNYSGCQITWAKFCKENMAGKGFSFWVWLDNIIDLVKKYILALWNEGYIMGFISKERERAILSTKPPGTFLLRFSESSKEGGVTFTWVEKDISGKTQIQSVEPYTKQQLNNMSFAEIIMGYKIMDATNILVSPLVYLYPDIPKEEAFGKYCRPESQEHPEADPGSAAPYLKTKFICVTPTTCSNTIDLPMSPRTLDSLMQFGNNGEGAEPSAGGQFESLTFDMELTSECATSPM
In short: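 HepG2 cells transiently transfected with cis-element-driven multiple reporter transcription units; after 24 h chemical exposure, reporter mRNA measured by RT-PCR, 6-FAM primer-extension labelling, HpaI digestion and capillary electrophoresis. Bidirectional fitting versus DMSO baseline.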

[9] = ATG_TA_CIS: Attagene CIS-FACTORIAL HepG2 Assay for human TA Basal Promoter (AID 2282964); settings: HepG2 Attagene CIS-factorial TA basal promoter reporter; actives raise or lower the signal
In short: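 Transient MRTU transfection of HepG2 preceded 24 h compound exposure. Reporter mRNA levels were then read by RT-PCR with capillary electrophoresis, and this background-control endpoint was fitted bidirectionally to DMSO.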

[10] = ATG_TCF_b_cat_CIS: Attagene CIS-FACTORIAL HepG2 Assay for human T-Cell-Factor with beta-catenin (TCF/b-cat) (AID 2282965); settings: HepG2 TCF/beta-catenin cis-reporter transcription, actives raise or lower the signal
In short: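 Using capillary electrophoresis as the read-out, labelled reporter cDNA fragments from transiently transfected HepG2 were sized and quantified. Exposure lasted 24 hours; activity in either direction was referenced to DMSO.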

[11] = ATG_TAL_CIS: Attagene CIS-FACTORIAL HepG2 Assay for human TAL Basal Promoter (AID 2282966); settings: HepG2 Attagene cis-factorial TAL promoter reporter; actives raise or lower the signal;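 also: background control endpoint measuring basal TAL promoter reporter mRNA not a specific factor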
In short: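 HepG2 cells were transiently transfected with promoter-driven multiplexed reporter units and dosed for 24 h. Reporter mRNA was measured by RT-PCR with capillary electrophoresis fluorescence; bidirectional fits used DMSO as baseline, serving as a background control.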

[12] = ATG_TGFb_CIS: Attagene CIS-FACTORIAL HepG2 Assay for human Transforming Growth Factor (TGF) (AID 2282967); settings: HepG2 Attagene CIS TGFb reporter, mRNA transcription; actives raise or lower the signal
In short: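 After a 24-hour incubation with compound, transfected HepG2 cells were lysed for RNA; reporter cDNA was amplified, fluorescently end-labeled and separated by CE. DMSO served as baseline for bidirectional fits.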

[13] = molecular target: Nuclear receptor subfamily 1 group I member 3 (Homo sapiens) (UniProt Q14994); assay: ATG_CAR_TRANS: Attagene TRANS-FACTORIAL HepG2 Assay for human Constitutive Androstane Receptor (CAR) (AID 2282969; active = hit-call score of the fitted dose curve at least 0.9, where 1 is the maximum;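 also: activators raise reporter mRNA above DMSO so AC50 marks induction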); settings: HepG2 Attagene TRANS-FACTORIAL CAR reporter
Chain of Nuclear receptor subfamily 1 group I member 3 (Homo sapiens) (Q14994 whole entry, looked up, the tested form may be a part): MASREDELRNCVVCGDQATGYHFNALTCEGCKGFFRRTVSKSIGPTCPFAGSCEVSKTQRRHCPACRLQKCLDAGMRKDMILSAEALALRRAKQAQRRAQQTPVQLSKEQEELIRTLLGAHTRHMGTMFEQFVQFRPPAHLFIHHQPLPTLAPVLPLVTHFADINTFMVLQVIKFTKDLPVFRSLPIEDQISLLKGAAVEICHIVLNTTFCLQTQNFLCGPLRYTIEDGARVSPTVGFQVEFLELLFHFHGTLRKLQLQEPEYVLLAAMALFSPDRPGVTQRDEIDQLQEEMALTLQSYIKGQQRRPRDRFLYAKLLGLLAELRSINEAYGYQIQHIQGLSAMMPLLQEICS
In short: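 HepG2 cells transiently transfected with multiplexed GAL4-UAS reporter units expressing chimeric NR-Gal4 proteins; compound exposure 24 h. Reporter mRNA measured by RT-PCR, 6-FAM labelling, HpaI digestion and capillary electrophoresis; gain-of-signal fitted against DMSO baseline.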

[14] = molecular target: Estrogen receptor (Homo sapiens) (UniProt P03372); assay: ATG_ERa_TRANS: Attagene TRANS-FACTORIAL HepG2 Assay for human Estrogen Receptor alpha (ERa) (AID 2282970; active = hit-call score of the fitted dose curve at least 0.9, where 1 is the maximum); settings: HepG2 Attagene TRANS ERa GAL4 reporter, mRNA
Chain of Estrogen receptor (Homo sapiens) (P03372 whole entry, looked up, the tested form may be a part): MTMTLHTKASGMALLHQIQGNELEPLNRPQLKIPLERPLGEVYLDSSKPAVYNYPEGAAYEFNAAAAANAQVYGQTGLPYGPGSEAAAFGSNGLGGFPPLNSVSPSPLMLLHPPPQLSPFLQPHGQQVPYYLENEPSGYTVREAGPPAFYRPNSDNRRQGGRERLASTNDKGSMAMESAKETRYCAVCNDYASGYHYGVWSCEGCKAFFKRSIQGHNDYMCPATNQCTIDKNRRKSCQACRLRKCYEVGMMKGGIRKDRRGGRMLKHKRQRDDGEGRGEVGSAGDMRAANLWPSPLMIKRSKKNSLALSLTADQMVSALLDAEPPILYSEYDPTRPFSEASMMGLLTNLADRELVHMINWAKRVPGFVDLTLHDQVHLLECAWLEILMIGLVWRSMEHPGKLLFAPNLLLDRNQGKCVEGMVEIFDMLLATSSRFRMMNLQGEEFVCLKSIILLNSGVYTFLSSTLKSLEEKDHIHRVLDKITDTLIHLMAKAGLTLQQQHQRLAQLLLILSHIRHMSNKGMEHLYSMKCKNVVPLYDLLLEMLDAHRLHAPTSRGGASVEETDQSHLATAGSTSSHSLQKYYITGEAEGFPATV
In short: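 HepG2 cells transiently transfected with multiplexed GAL4-UAS reporter units; ERa activity read via exogenous chimeric NR-Gal4 protein. After 24 hour compound exposure, reporter mRNA measured by RT-PCR with 6-FAM labelling and capillary electrophoresis; gain-of-signal fitted relative to DMSO.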

[15] = molecular target: X-box-binding protein 1 (Homo sapiens) (UniProt P17861); assay: ATG_Xbp1_CIS: Attagene CIS-FACTORIAL HepG2 Assay for human X-box Binding Protein 1 (XBP1) (AID 2282972); settings: HepG2 XBP1 cis-element reporter, Attagene multiplex; actives raise or lower the signal
Chain of X-box-binding protein 1 (Homo sapiens) (P17861 whole entry, looked up): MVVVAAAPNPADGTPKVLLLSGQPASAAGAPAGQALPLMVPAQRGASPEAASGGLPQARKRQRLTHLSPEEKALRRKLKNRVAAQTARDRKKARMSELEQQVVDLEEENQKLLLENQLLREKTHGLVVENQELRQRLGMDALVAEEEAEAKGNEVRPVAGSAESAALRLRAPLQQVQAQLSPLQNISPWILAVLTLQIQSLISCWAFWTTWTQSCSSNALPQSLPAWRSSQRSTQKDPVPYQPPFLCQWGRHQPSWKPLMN
In short: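 HepG2 cells transiently transfected with multiple cis-element reporter units report endogenous TF activity; 24 h exposure, then reporter mRNA measured by RT-PCR, 6-FAM labelling, HpaI digestion and capillary electrophoresis. Bidirectional fitting versus DMSO.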

[16] = ATG_M_19_TRANS: Attagene TRANS-FACTORIAL HepG2 Assay for M19 Transcription Factor (Internal Marker) (AID 2282974; active = hit-call score of the fitted dose curve at least 0.9, where 1 is the maximum); settings: HepG2 Attagene TRANS-FACTORIAL M19 internal marker reporter
In short: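 Measured here: internal-marker reporter transcript from HepG2 cells transfected with MRTUs, harvested at 24 h. cDNA PCR products were 6-FAM labelled by primer extension, cut with HpaI for 2 h at 37 C, and resolved by CE.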

[17] = ATG_GAL4_TRANS: Attagene TRANS-FACTORIAL HepG2 Assay for GAL4 (Internal Marker) (AID 2282976; active = hit-call score of the fitted dose curve at least 0.9, where 1 is the maximum); settings: HepG2 Attagene TRANS GAL4 internal marker reporter
In short: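 HepG2 cells transiently transfected with multiplexed GAL4-UAS reporter constructs were dosed for 24 h. Reporter mRNA was measured by RT-PCR, 6-FAM primer extension, HpaI digestion and capillary electrophoresis, and gain of signal was fitted relative to DMSO.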

[18] = molecular target: Estrogen-related receptor gamma (Homo sapiens) (UniProt P62508); assay: ATG_ERRg_TRANS: Attagene TRANS-FACTORIAL HepG2 Assay for human Estrogen-Related Receptor gamma (ERRg) (AID 2282977; active = hit-call score of the fitted dose curve at least 0.9, where 1 is the maximum;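 also: hits increase reporter signal over DMSO so potencies reflect activators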); settings: HepG2 Attagene TRANS reporter, ERRg transactivation
Chain of Estrogen-related receptor gamma (Homo sapiens) (P62508 whole entry, looked up, the tested form may be a part): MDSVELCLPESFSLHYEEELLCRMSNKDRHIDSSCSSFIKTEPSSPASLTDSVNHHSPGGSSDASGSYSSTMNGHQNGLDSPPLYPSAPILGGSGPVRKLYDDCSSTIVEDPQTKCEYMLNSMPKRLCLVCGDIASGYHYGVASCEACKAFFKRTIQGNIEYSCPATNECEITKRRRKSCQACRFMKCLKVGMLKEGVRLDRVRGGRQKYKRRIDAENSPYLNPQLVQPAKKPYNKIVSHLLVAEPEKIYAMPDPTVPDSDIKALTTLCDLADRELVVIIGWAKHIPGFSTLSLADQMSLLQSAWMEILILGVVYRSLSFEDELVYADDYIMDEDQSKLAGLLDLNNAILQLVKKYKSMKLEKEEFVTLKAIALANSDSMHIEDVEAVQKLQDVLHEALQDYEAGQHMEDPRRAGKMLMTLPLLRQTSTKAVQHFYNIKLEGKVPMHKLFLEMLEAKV
In short: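 HepG2 cells transiently transfected with multiplexed GAL4-UAS reporter units and chimeric NR-Gal4 constructs were exposed to test chemicals for 24 h. Reporter mRNA was measured by RT-PCR, 6-FAM primer extension, HpaI digestion and capillary electrophoresis; gain-of-signal versus DMSO.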

[19] = ATG_VDRE_CIS: Attagene CIS-FACTORIAL HepG2 Assay for human Vitamin D Receptor Element (VDRE) (AID 2282968); settings: HepG2 VDRE cis-reporter transcription, actives raise or lower the signal
In short: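 HepG2 cells transiently transfected with cis-element reporter units, dosed 24 h; reporter mRNA measured by RT-PCR, 6-FAM labeling, HpaI digestion and capillary electrophoresis. Activity fitted bidirectionally against DMSO baseline.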

[20] = molecular target: Steroid hormone receptor ERR1 (Homo sapiens) (UniProt P11474); assay: ATG_ERRa_TRANS: Attagene TRANS-FACTORIAL HepG2 Assay for human Estrogen-Related Receptor alpha (ERRa) (AID 2282971; active = hit-call score of the fitted dose curve at least 0.9, where 1 is the maximum); settings: HepG2 Attagene TRANS reporter, ERRa transactivation
Chain of Steroid hormone receptor ERR1 (Homo sapiens) (P11474 whole entry, looked up, the tested form may be a part): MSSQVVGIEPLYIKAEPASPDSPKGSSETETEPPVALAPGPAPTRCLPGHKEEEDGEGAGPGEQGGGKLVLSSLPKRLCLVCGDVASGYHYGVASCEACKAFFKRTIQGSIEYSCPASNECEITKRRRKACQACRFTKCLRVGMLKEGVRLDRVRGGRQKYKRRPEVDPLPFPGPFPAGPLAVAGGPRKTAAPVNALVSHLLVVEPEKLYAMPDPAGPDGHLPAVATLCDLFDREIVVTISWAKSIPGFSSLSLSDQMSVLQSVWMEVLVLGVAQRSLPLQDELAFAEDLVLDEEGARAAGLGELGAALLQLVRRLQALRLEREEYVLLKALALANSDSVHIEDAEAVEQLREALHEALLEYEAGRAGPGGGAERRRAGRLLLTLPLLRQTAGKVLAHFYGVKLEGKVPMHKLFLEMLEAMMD
In short: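 HepG2 cells transiently transfected with multiplexed GAL4-UAS reporter units reading chimeric ERRa-Gal4 activity; 24 h compound exposure. Reporter mRNA measured by RT-PCR, 6-FAM labelling, HpaI digest and capillary electrophoresis; gain of signal fitted versus DMSO baseline.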

Measured: AC50

Nc1ccc(F)c([N+](=O)[O-])c1
not listed: [19] | [20]
inactive: all other assays above

O=C1CCCCCCCCCCCCCCO1
active: [12] 158 µM
not listed: [13] | [14] | [18] | [20]
inactive: all other assays above

CCC(C(=O)NC(N)=O)c1ccccc1 (configuration not stated)
not listed: [13] | [14] | [17] | [18] | [19]
inactive: all other assays above

O=C1C(c2[nH]c3ccc(S(=O)(=O)O)cc3c2O)=Nc2ccc(S(=O)(=O)O)cc21
not listed: [9] | [13] | [14] | [16] | [18]
inactive: all other assays above

C=CC(C)(C)O
not listed: [9] | [13] | [14] | [18] | [20]
inactive: all other assays above

CCCOCC(C)O (configuration not stated)
active: [2] 25.5 µM
not listed: [13] | [14] | [20]
inactive: all other assays above

CC(C)=CCC/C(C)=C/COC=O
not listed: [13] | [14] | [16] | [18] | [20]
inactive: all other assays above

CC(C)(C)NC(N)=O
not listed: [9] | [16] | [18] | [20]
inactive: all other assays above
